# Measurements from PubChem BioAssay (NCATS).
# Records with an inconclusive call do not appear. Unmarked numbers belong to inactive results. Activity calls are given as the source filed them. Calls follow the shape of the dose curve; as a rule, active = well fitted curve in either direction with a large enough effect (not every such curve was filed as active); inconclusive = small, poorly fitted or top-dose-only effect, or another doubt; inactive = flat fitted curve, though single readings scatter.
# Experiment: AP1 Signaling Pathway (AID 357);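 also: ME-180 reporter cells stimulated with EGF at its EC50 level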
# Conditions: ME-180 (cervical carcinoma) AP-1-bla reporter, EGF-induced, beta-lactamase ratio, 5 h; at 17.2 µM (top of the series) unless noted
# How it was run: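 Read-out was the 460nm/530nm emission ratio (excitation 405nm) after CCF4 loading for 2.5 hours at room temperature. Cells carried an AP-1-driven beta-lactamase reporter, were stimulated with EC50 EGF plus compound for 5 hours, and AC50 values came from titrations.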
# % is scaled to controls: 0 for no effect and ±100 for the full control effect.
row,Compound,"activity change, negative = inhibition"
1,CCOC(=O)NC(Nc1cc(C)on1)(C(F)(F)F)C(F)(F)F,20.3%
2,CCOc1cccc(-c2nn3c(-c4ccco4)nnc3s2)c1,-15.5%
3,COc1cccc(N2CCN(c3ncnc4c3[nH]c3ccc(F)cc34)CC2C)c1 (stereo not given),-121% (active)
4,CCOC(=O)c1ccc(CC2S/C(=C(\C#N)C(C)=O)NC2=O)cc1 (stereo not given),-24.1%
5,CCCCc1c(C)nn(-c2nnc3c4ccccc4n(C)c3n2)c1C,-21.4%
6,Cc1cc2c(c(=O)o1)C(Cc1ccccc1)C(C#N)=C(N)O2 (stereo not given),4.23%
7,CCCCOc1ccc(C(=O)Nn2cnnc2)cc1,15.5%
8,COC(=O)CSc1nc(C)c(Oc2ccccc2)c(=O)[nH]1,22.2%
9,COc1ccc(OC(=O)c2cc3ccccc3o2)cc1,1.41%
10,COC(=O)C1=C(C)N=C2SC(C)C(=O)N2C1c1ccc(C(=O)OC)cc1 (stereo not given),-9.79%
11,CC(O)CNc1nc2c(c(=O)n(C)c(=O)n2C)n1CCc1ccccc1 (stereo not given),-2.48%
12,CCCCn1c(-c2ccc(Cl)cc2)nc2c(=O)n(C)c(=O)[nH]c21,22.6%
13,CN(C1CCS(=O)(=O)C1)S(=O)(=O)c1cccc2nsnc12 (stereo not given),-3.76%
14,CC1CN(c2oc(-c3cccs3)nc2C#N)CC(C)O1 (stereo not given),3.54%
15,COC(=O)CSc1nc(N)nc(C)c1Br,5.47%
16,C=C(C)CSc1nc(N)c2c3c(sc2n1)CCC3,-27.1%
17,Cc1cc(=O)n2[nH]cnc2n1,14.3%
18,N#Cc1ccc(-c2cccnc2)nc1SCC(=O)Nc1sc2c(c1C#N)CCC2,-1.23%
19,Cc1ccc(N(CN2C(=O)NC(C)(C)C2=O)CN2C(=O)NC(C)(C)C2=O)cc1,5%
20,COC(=O)C(NC(=O)c1ccccc1)(Nc1nccs1)C(F)(F)F (stereo not given),6.27%

row,Compound,"activity change, negative = inhibition"
1,Cc1ccc2c(=O)c(CN(C)C3CCN(C)CC3)c(C)[nH]c2c1C,0.184%
2,C=CCOc1ccc(C2/C(=C(\O)c3ccc(F)cc3)C(=O)C(=O)N2CCCN(C)C)cc1 (stereo not given),4.74%
3,Cc1nc2c(o1)CCc1ccccc1C2O (stereo not given),8.51%
4,COc1ccc2c(c1)[nH]c1c(=O)n(CC3CCCO3)cnc12 (stereo not given),-4.81%
5,CCOC(=O)CCCCC(=O)NC(CO)C(=O)NC (stereo not given),13.2%
6,CCOc1ccc(C2C(C(=O)c3ccc(C)o3)=C(O)C(=O)N2CCCN(CC)CC)cc1 (stereo not given),-5.84%
7,CCOC(=O)C1=C(CSc2nc(C)cc(C)c2C#N)OC(N)=C(C#N)C1c1cccs1 (stereo not given),18.8%
8,CCc1cccc(CC)c1N(COC)C(=O)Cn1nnc2ccccc21,-10.2%
9,COc1ccccc1-c1nnc2sc(COc3ccccc3)nn12,-9.17%
10,CCCOc1ccc(/C(O)=C2/C(=O)C(=O)N(CCCn3ccnc3)C2c2cccs2)cc1 (stereo not given),-14.1%
11,CCCOc1cccc(C2/C(=C(/O)c3ccc(F)cc3)C(=O)C(=O)N2CCN(C)C)c1 (stereo not given),3.27%
12,O=C(CSc1nnc(-c2ccco2)c(-c2ccco2)n1)Nc1ccccc1,3.29%
13,CCN(CC)c1nc(N2CCOCC2)c(C#N)c2c1CN(C)CC2,-1.52%
14,CN1CCc2c(n(CC(O)CN3C(=O)c4ccccc4S3(=O)=O)c3ccccc23)C1=O (stereo not given),27.1%
15,Cc1cc(C(=O)O)c(CSc2ncn[nH]2)o1,12.5%
16,CNC(=O)CCn1nc(-c2ccccc2)c2ccccc2c1=O,5.34%
17,COc1ccc(CSc2nnc(C)n2N)cc1Br,-1.02%
18,Cc1cc(C)n(C(=O)CSc2nc3ccccc3o2)n1,13.4%
19,CCOc1ccc2nc(SCC(=O)Nc3ncccn3)[nH]c2c1,-9.31%
20,O=C(CC1SC2=NCCN2C1=O)Nc1ccccc1 (stereo not given),4.21%

# Experiment: NFAT Signaling Pathway (AID 444);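 also: carbachol stimulus at about its EC50 of 1 µM final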
# Conditions: Jurkat NFAT-bla M1, carbachol, beta-lactamase ratio, 5 h; at 17.2 µM (top of the series) unless noted
# How it was run: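 Read-out: CCF4 FRET ratio (460 nm/530 nm) after 1 h RT dye loading, used for %activity and AC50 from titration series. Cells: Jurkat NFAT-β-lactamase/M1 line, treated with compound plus 1 uM carbachol for 5 h, 37 °C.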
row,Compound,"activity change, negative = inhibition"
1,CCOC(=O)NC(Nc1cc(C)on1)(C(F)(F)F)C(F)(F)F,-2.55%
2,CCOc1cccc(-c2nn3c(-c4ccco4)nnc3s2)c1,-4.59%
3,COc1cccc(N2CCN(c3ncnc4c3[nH]c3ccc(F)cc34)CC2C)c1 (stereo not given),-137% (active)
4,CCOC(=O)c1ccc(CC2S/C(=C(\C#N)C(C)=O)NC2=O)cc1 (stereo not given),13.3%
5,CCCCc1c(C)nn(-c2nnc3c4ccccc4n(C)c3n2)c1C,-28.4%
6,Cc1cc2c(c(=O)o1)C(Cc1ccccc1)C(C#N)=C(N)O2 (stereo not given),9.9%
7,CCCCOc1ccc(C(=O)Nn2cnnc2)cc1,4.61%
8,COC(=O)CSc1nc(C)c(Oc2ccccc2)c(=O)[nH]1,15.3%
9,COc1ccc(OC(=O)c2cc3ccccc3o2)cc1,-19.7%
10,COC(=O)C1=C(C)N=C2SC(C)C(=O)N2C1c1ccc(C(=O)OC)cc1 (stereo not given),-6.71%
11,CC(O)CNc1nc2c(c(=O)n(C)c(=O)n2C)n1CCc1ccccc1 (stereo not given),-12.9%
12,CCCCn1c(-c2ccc(Cl)cc2)nc2c(=O)n(C)c(=O)[nH]c21,-14.1%
13,CN(C1CCS(=O)(=O)C1)S(=O)(=O)c1cccc2nsnc12 (stereo not given),18.9%
14,CC1CN(c2oc(-c3cccs3)nc2C#N)CC(C)O1 (stereo not given),5.83%
15,COC(=O)CSc1nc(N)nc(C)c1Br,1.04%
16,C=C(C)CSc1nc(N)c2c3c(sc2n1)CCC3,-3.51%
17,Cc1cc(=O)n2[nH]cnc2n1,10.4%
18,N#Cc1ccc(-c2cccnc2)nc1SCC(=O)Nc1sc2c(c1C#N)CCC2,-7.12%
19,Cc1ccc(N(CN2C(=O)NC(C)(C)C2=O)CN2C(=O)NC(C)(C)C2=O)cc1,15.5%
20,COC(=O)C(NC(=O)c1ccccc1)(Nc1nccs1)C(F)(F)F (stereo not given),2.67%

row,Compound,"activity change, negative = inhibition"
1,Cc1ccc2c(=O)c(CN(C)C3CCN(C)CC3)c(C)[nH]c2c1C,-6.29%
2,C=CCOc1ccc(C2/C(=C(\O)c3ccc(F)cc3)C(=O)C(=O)N2CCCN(C)C)cc1 (stereo not given),-5.15%
3,Cc1nc2c(o1)CCc1ccccc1C2O (stereo not given),3.41%
4,COc1ccc2c(c1)[nH]c1c(=O)n(CC3CCCO3)cnc12 (stereo not given),16.4%
5,CCOC(=O)CCCCC(=O)NC(CO)C(=O)NC (stereo not given),6.3%
6,CCOc1ccc(C2C(C(=O)c3ccc(C)o3)=C(O)C(=O)N2CCCN(CC)CC)cc1 (stereo not given),12.8%
7,CCOC(=O)C1=C(CSc2nc(C)cc(C)c2C#N)OC(N)=C(C#N)C1c1cccs1 (stereo not given),-27.2%
8,CCc1cccc(CC)c1N(COC)C(=O)Cn1nnc2ccccc21,10%
9,COc1ccccc1-c1nnc2sc(COc3ccccc3)nn12,13.4%
10,CCCOc1ccc(/C(O)=C2/C(=O)C(=O)N(CCCn3ccnc3)C2c2cccs2)cc1 (stereo not given),2.88%
11,CCCOc1cccc(C2/C(=C(/O)c3ccc(F)cc3)C(=O)C(=O)N2CCN(C)C)c1 (stereo not given),2.49%
12,O=C(CSc1nnc(-c2ccco2)c(-c2ccco2)n1)Nc1ccccc1,-3.07%
13,CCN(CC)c1nc(N2CCOCC2)c(C#N)c2c1CN(C)CC2,12.3%
14,CN1CCc2c(n(CC(O)CN3C(=O)c4ccccc4S3(=O)=O)c3ccccc23)C1=O (stereo not given),6.52%
15,Cc1cc(C(=O)O)c(CSc2ncn[nH]2)o1,19.7%
16,CNC(=O)CCn1nc(-c2ccccc2)c2ccccc2c1=O,-2.43%
17,COc1ccc(CSc2nnc(C)n2N)cc1Br,-3.73%
18,Cc1cc(C)n(C(=O)CSc2nc3ccccc3o2)n1,-4.76%
19,CCOc1ccc2nc(SCC(=O)Nc3ncccn3)[nH]c2c1,0.119%
20,O=C(CC1SC2=NCCN2C1=O)Nc1ccccc1 (stereo not given),19%
